Among the data in PubChem BioAssay (NCI) are growth values, retold here.

Holding throughout (experiment): NCI-60 one-dose screen, 48 h (100 = growth as untreated, 0 = no growth, -100 = all killed)
Conditions in all cases: 10 µM unless noted

In experiment [1] the test system is NCI-H23 lung.
The subject of experiment [2] is NCI-H226 lung.
For experiment [3], the system named is NCI-H322M lung.
Experiment [4] relates to HOP-62 NSCLC.
Experiment [5] deals with NCI-H460 lung.
Experiment [6] concerns HOP-92 NSCLC.
For experiment [7], the system named is NCI-H522 lung.
Experiment [8] concerns 786-0 renal.
Experiment [9] has as its system COLO 205 colon.
The subject of experiment [10] is A549/ATCC NSCLC.

The panel holds about 83,000 compounds, 20% with a hit somewhere; the sample as a whole holds those more often.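 Plates (96-well) were seeded with cells, treated with compound at one concentration, and incubated for 48 hours before percent growth was determined.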 Values without a mark were called inactive. Active and inactive are the calls of the source. Rule for the calls: active = growth percent below 10; inactive = the rest.

As for `c1ccc2c(c1)sc1ccccc12`, the growth in [1] is 99.8%; in experiment [2], 94.7%; in experiment [3], 95.7%; in [4] it was 97.7%; in experiment [5] it was 109%; in experiment [6], 74.7%. Moreover, the growth in experiment [7] was 98.9%; in experiment [8], 105%; in experiment [9], 98.6%.
Turning to `Cc1cc(N)ccc1N`, the growth is 105% in experiment [1]; 92% in experiment [2]; 95% in experiment [3]; 93.9% in experiment [4]; 106% in [5]; 95.1% in experiment [6]. The growth is 106% in [7], 98.2% in experiment [10] and 120% in experiment [9].
For the molecule `OCCNC1CCCCC1`, the growth in experiment [1] was 108%; in experiment [2], 104%; in [3] it was 113%; in experiment [4], 99.2%; in [5], 105%; in [6], 108%. Moreover, the growth in experiment [10] is 106%.
`O=C1CN2CCC1CC2`: the growth was 101% in [1]; 96.8% in [2]; 99.3% in [3]; 93.5% in experiment [4]; 115% in experiment [5]; 106% in [6]. Further, the figures for the growth in [10], in experiment [8] and in experiment [9] were 92.7%, 88.9% and 116%, respectively.
Take `CC(=O)OC1CC2(O)C(CCC3(C)C(c4ccc(=O)oc4)CCC32O)C2(C)CCC(OC3OC(CO)C(O)C(O)C3O)C=C12` (centres undefined): the growth in experiment [1] was -57.2% (active); in [2] it was -91.6% (active); in [3], -81.6% (active); in experiment [4] it was -70.7% (active); in experiment [5] it was -75.3% (active); in [6], -24.2% (active). For the same molecule, the growth was -72.9% (active) in experiment [10], -74.6% (active) in [8] and -47.1% (active) in experiment [9].
Consider `COc1cc(C2C3=C(CCCC3=O)N(CCO)c3cc4c(cc32)CCC4)cc(OC)c1OC` (centres undefined), for which the growth in experiment [1] is 80.8%; in experiment [2] it was 103%; in experiment [3], 75.1%; in [4] it was 92.6%; in experiment [5], 36.4%; in experiment [6], 76%. Besides, the growth was 62.7% in experiment [7], 58.9% in experiment [10], 84.6% in experiment [8] and 74% in experiment [9].
With `COc1ccn(C)c(=O)c1C#N`, the growth was 105% in [1]; 91.6% in [2]; 92.3% in [3]; 83.5% in [4]; 108% in experiment [5]; 116% in experiment [6]. For the same molecule, the results for the growth in [10], in [8] and in [9] were 83.7%, 104% and 95.9%, respectively.
Consider `CCC1(NC(=O)c2cc(F)c(F)c(F)c2F)C(=O)NC(=O)N(C(C)C)C1=O` (centres undefined), for which the growth is 47% in experiment [1]; 139% in experiment [2]; 90.2% in experiment [3]; 101% in experiment [4]; 99.7% in [5]; 79.9% in experiment [6]. For the same molecule, the growth in [10] was 75.9%; in [8], 101%; in [9], 141%.
Regarding `CC[C@H](C)[C@H](NC(=O)c1cnccn1)C(=O)N(C)[C@H](C[C@@H](OC(C)=O)c1nc(C(=O)N[C@@H](Cc2ccccc2)C[C@H](C)C(=O)OC)cs1)C(C)C`, the growth is 26.2% in experiment [1]; 33.6% in [2]; 46.3% in experiment [3]; 17.6% in [4]; 8.2% (active) in [5]; 16.9% in experiment [6]. Moreover, the growth was -24.6% (active) in experiment [7], 19.2% in experiment [10], 24.2% in experiment [8] and -20.3% (active) in [9].
Consider `O=C(O)C(F)F`, for which the growth in experiment [1] was 107%; in experiment [2] it was 89.9%; in experiment [3], 114%; in [4], 86.9%; in experiment [5], 89.2%; in [6], 107%. Besides, the growth was 101% in experiment [7], 106% in [8] and 105% in experiment [9].
With `CC/C(=C(\c1ccc(OCCN2CCOCC2)cc1)c1ccc(OC(=O)Cc2ccccc2)cc1)c1ccc(Cl)cc1`, the growth was 104% in experiment [1]; 106% in [2]; 87.9% in [3]; 103% in experiment [4]; 106% in experiment [5]; 94.4% in experiment [6]. Besides, the values for the growth in experiment [10], in experiment [8] and in experiment [9] were 101%, 107% and 120%, respectively.
As to `Nc1cccnc1`, the growth is 109% in experiment [1]; 107% in experiment [2]; 105% in experiment [3]; 104% in experiment [4]; 115% in experiment [5]; 101% in experiment [6]. Further, the growth in experiment [10] is 106%; in [8] it was 109%; in experiment [9] it was 115%.
With `C[C@]12CCc3sc(Nc4ccc(F)cc4F)nc3C1=CC[C@@H]1[C@@H]2CC[C@]2(C)C(=O)CC[C@@H]12`, the growth in [1] was 66.2%; in experiment [2], 84.2%; in [3] it was 84.5%; in experiment [5] it was 60.9%; in [6] it was 77.1%; in experiment [7], 42.6%. The growth was 61.7% in experiment [10] and -27.7% (active) in [8].
Regarding `CC1=C2[C@H]3OC(=O)[C@@H](C)[C@@H]3CC[C@@]2(C)C=CC1=O`, the growth in [1] is 54.5%; in [2], 92%; in [3], 85.8%; in experiment [4] it was 111%; in experiment [5], 116%; in experiment [7], 123%. Further, the growth in experiment [8] was 106%; in [9], 96.7%.
